Experimental data reported in PubChem BioAssay (NCI).
“And” between values parts separate entries of the source, which are not always exact repeats. Equal entries are not always repeated. About 79,000 compounds went through this panel and 15% of them were active in at least one assay; those are over-represented in the sample as a whole. A structure can be active in one record and inactive in another. The source made the active and inactive calls. No stated cut-off is given here; in the data, active means growth inhibition above about 70%; inactive means the rest.

Assays:
[1] = NCI Yeast Anticancer Drug Screen. Data for the rad50 strain (AID 155);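 further: 0% = growth of vehicle-only cultures of the same strain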; details: S. cerevisiae rad50 strain growth inhibition, stronger effect = higher value
Outline: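 Cells are treated with compound, grown, and their growth is then scored against vehicle-only cultures of the same repair-deficient yeast strain.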

[2] = NCI Yeast Anticancer Drug Screen. Data for the mec2-1 strain (AID 157); details: S. cerevisiae mec2-1 strain, stronger effect = higher value
Outline: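 Each compound was tested on mec2-1 yeast, a strain altered in DNA damage repair or cell cycle control. Growth inhibition is reported relative to vehicle.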

[3] = NCI Yeast Anticancer Drug Screen. Data for the sgs1 mgt1 strain (AID 161);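 further: 0% = growth of cultures given vehicle only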; details: S. cerevisiae sgs1 mgt1 strain, stronger effect = higher value
Outline: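 Genetically altered yeast, compound exposure, growth inhibition relative to vehicle.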

[4] = NCI Yeast Anticancer Drug Screen. Data for the cln2 rad14 strain (AID 165);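 further: 0% = growth equal to vehicle treated cultures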; details: S. cerevisiae cln2 rad14 strain, stronger effect = higher value
Outline: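 Test compounds were added to cln2 rad14 yeast cultures; inhibition of growth was then determined by comparison with vehicle treatment.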

[5] = NCI Yeast Anticancer Drug Screen. Data for the bub3 strain (AID 167); details: S. cerevisiae bub3 mutant strain, stronger effect = higher value
Outline: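 Part of a panel of yeast mutants defective in DNA damage repair or cell cycle regulation. Each strain is grown with compound, and inhibition is calculated relative to solvent-treated cultures.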

[6] = NCI Yeast Anticancer Drug Screen. Data for the mlh1 rad18 strain (AID 175); details: S. cerevisiae mlh1 rad18 strain growth inhibition, stronger effect = higher value
Outline: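 Inhibition values reflect reduced growth of mutant yeast versus vehicle-treated controls following compound exposure; the mutations affect DNA damage repair.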

[7] = at 5.0 µM (retest, dose inferred, filed as 0.5)
[8] = at 50.0 µM (retest, dose inferred, filed as 5.0)

SMILES	growth inhibition [1, 7]	growth inhibition [1, 8]	growth inhibition ([1]; at 50.0 µM)	growth inhibition [2, 7]	growth inhibition [2, 8]	growth inhibition ([2]; at 50.0 µM)	growth inhibition [3, 7]	growth inhibition [3, 8]	growth inhibition ([3]; at 50.0 µM)	growth inhibition [4, 7]	growth inhibition [4, 8]	growth inhibition ([4]; at 50.0 µM)	growth inhibition [5, 7]	growth inhibition [5, 8]	growth inhibition ([5]; at 50.0 µM)	growth inhibition [6, 7]	growth inhibition [6, 8]	growth inhibition ([6]; at 50.0 µM)
Clc1ccc(-c2cc(=[N+]3CC[N+](=c4cc(-c5ccc(Cl)cc5)ss4)CC3)ss2)cc1	8% (inactive)	3% (inactive)	98.3% (active)	-158% (inactive)	-3% (inactive)	98.2% (active)	2% (inactive)	4% (inactive)	98.9% (active)	5% (inactive)	-9% (inactive)	95.7% (active)	3% (inactive)	-2% (inactive)	98% (active)	7% (inactive)	4% (inactive)	98.5% (active)
C[n+]1ccccc1-c1nc(-c2cccc[n+]2C)nc(-c2cccc[n+]2C)n1	37% (inactive)	75% (active)	56.6% (inactive)	46% (inactive)	57% (inactive)	49.6% (inactive)	23% (inactive)	69% (inactive)	79.6% (active)	14% (inactive)	51% (inactive)	21.9% (inactive)	19% (inactive)	73% (active)	44.9% (inactive)	37% (inactive)	82% (active)	84.2% (active)
CCCC[CH2][Pb]([CH2]CCCC)([CH2]CCCC)[O]C(C)=O	99% (active)	96% (active)	99% (active)	99% (active)	98% (active)	99.2% (active)	100% (active)	99% (active)	98.8% (active)	99% (active)	95% (active)	98% (active)	100% (active)	97% (active)	98% (active)	99% (active)	93% (active)	98.5% (active)
O=C(N/N=C/c1cc(Cl)cc(Cl)c1[O-])c1ccccc1O.O=C(N/N=C/c1cc(Cl)cc(Cl)c1[O-])c1ccccc1O.[Zn+2]	93% (active)	63% (inactive)	94.5% (active)	97% (active)	64% (inactive)	91.8% (active)	96% (active)	72% (active)	93% (active)	92% (active)	50% (inactive)	91.8% (active)	95% (active)	62% (inactive)	92.7% (active)	95% (active)	64% (inactive)	95.1% (active)
C[C@]12CC[C@H]3[C@@H](CCC4=CC(=O)CC[C@@H]43)[C@@H]1CC[C@@H]2OC1(O)C(=O)c2ccccc2C1=O	-7% (inactive)	47% (inactive)	65.2% (inactive)	-6% (inactive)	21% (inactive)	27.4% (inactive)	-2% (inactive)	59% (inactive)	74.8% (active)	-16% (inactive)	22% (inactive)	20.5% (inactive)	-8% (inactive)	44% (inactive)	69.9% (inactive)	11% (inactive)	44% (inactive)	61.7% (inactive)
Nc1nc(N)c(-c2ccc(Cl)c(Cl)c2)c(CCc2ccc(CNC(=O)c3ccc(S(=O)(=O)F)cc3)cc2)n1	-4% (inactive)	87% (active)	46.7% (inactive)	3% (inactive)	66% (inactive)	96.5% (active)	6% (inactive)	98% (active)	44% (inactive)	-14% (inactive)	88% (active)	74.6% (active)	-17% (inactive)	54% (inactive)	68.9% (inactive)	22% (inactive)	96% (active)	76.2% (active)
CC1=C2C(=O)[C@H]3[C@@H](CC=C4C[C@@H](O)CC[C@@]43C)[C@@H]2CC[C@]12O[C@@H]1C[C@H](C)CN[C@H]1[C@H]2C	8% (inactive) and 2% (inactive)	85% (active) and 81% (active)	90.5% (active) and 85.8% (active)	18% (inactive) and 3% (inactive)	96% (active) and 83% (active)	96.7% (active) and 90.8% (active)	11% (inactive) and 5% (inactive)	84% (active) and 91% (active)	97% (active) and 87% (active)	-27% (inactive) and -9% (inactive)	87% (active) and 60% (inactive)	84.2% (active) and 81% (active)	22% (inactive) and 17% (inactive)	91% (active) and 90% (active)	97.5% (active) and 88.5% (active)	10% (inactive) and 5% (inactive)	95% (active) and 89% (active)	90.7% (active) and 87.4% (active)
[Cl][Pt+2][Cl].[NH-]C1CCCC2CCC[N-]C12 (stereo unspecified)	34% (inactive)	97% (active)	20.6% (inactive)	24% (inactive)	77% (active)	60.4% (inactive)	55% (inactive)	98% (active)	57.8% (inactive)	50% (inactive)	86% (active)	34% (inactive)	52% (inactive)	84% (active)	38.5% (inactive)	18% (inactive)	97% (active)	76.1% (active)
[Ni+2].[O-][Cl+3]([O-])([O-])O.c1ccc([PH+](CC[PH+](c2ccccc2)c2ccccc2)c2ccccc2)cc1.c1ccc([PH+](CC[PH+](c2ccccc2)c2ccccc2)c2ccccc2)cc1	4% (inactive)	13% (inactive)	48.6% (inactive)	-1% (inactive)	12% (inactive)	41.8% (inactive)	1% (inactive)	32% (inactive)	59.2% (inactive)	3% (inactive)	-3% (inactive)	9.05% (inactive)	4% (inactive)	31% (inactive)	43.9% (inactive)	3% (inactive)	26% (inactive)	72% (active)
CC(Cc1ccccc1)N(C)Cc1ccc(-c2ccc(Cl)cc2)o1 (stereo unspecified)	56% (inactive)	100% (active)	99% (active)	11% (inactive)	100% (active)	99.7% (active)	49% (inactive)	100% (active)	33.9% (inactive)	38% (inactive)	100% (active)	99.3% (active)	42% (inactive)	100% (active)	99.2% (active)	41% (inactive)	100% (active)	99.5% (active)
COc1ccc(OC)c(C=O)c1	1% (inactive)	5% (inactive)	24.9% (inactive)	0% (inactive)	7% (inactive)	-12.2% (inactive)	-2% (inactive)	12% (inactive)	-11.7% (inactive)	2% (inactive)	4% (inactive)	-38.2% (inactive)	2% (inactive)	7% (inactive)	-35% (inactive)	-1% (inactive)	14% (inactive)	-8% (inactive)
CC(=O)C1CCC2C3CCC4CC([N+]5(C)CCCCC5)CCC4(C)C3CCC12C (stereo unspecified)	2% (inactive)	29% (inactive)	82.3% (active)	17% (inactive)	71% (active)	79.9% (active)	10% (inactive)	87% (active)	97.5% (active)	8% (inactive)	31% (inactive)	81.1% (active)	8% (inactive)	64% (inactive)	86.5% (active)	18% (inactive)	65% (inactive)	92% (active)
CC(C)(C)C1=CC(=C/C=C/c2cc(C(C)(C)C)[o+]c(C(C)(C)C)c2)C=C(C(C)(C)C)O1	99% (active)	93% (active)	67.3% (inactive)	99% (active)	96% (active)	95.6% (active)	99% (active)	94% (active)	52.5% (inactive)	99% (active)	94% (active)	96% (active)	99% (active)	94% (active)	94.3% (active)	99% (active)	95% (active)	37.5% (inactive)
FC(F)(F)c1nnn[n-]1.[Au+].c1ccc([PH+](c2ccccc2)c2ccccc2)cc1	99% (active)	97% (active)	97.6% (active)	100% (active)	97% (active)	97.2% (active)	99% (active)	98% (active)	95.6% (active)	99% (active)	96% (active)	94.5% (active)	98% (active)	97% (active)	96.3% (active)	99% (active)	97% (active)	94.7% (active)
O=c1c2ccccc2[se]n1-c1ccccc1	6% (inactive)	29% (inactive)	70.2% (active)	-12% (inactive)	32% (inactive)	88.8% (active)	-4% (inactive)	23% (inactive)	81.3% (active)	-19% (inactive)	26% (inactive)	66.6% (inactive)	-15% (inactive)	21% (inactive)	4.2% (inactive)	-12% (inactive)	62% (inactive)	86% (active)
CN1c2cccc[c]2[Sn]([CH3])([CH3])[c]2ccccc21	98% (active)	99% (active)	99.4% (active)	99% (active)	99% (active)	99.2% (active)	97% (active)	99% (active)	99.5% (active)	77% (active)	100% (active)	94% (active)	7% (inactive)	99% (active)	99.2% (active)	98% (active)	99% (active)	99.3% (active)
[Cl][Hg][Cl].c1ccc(CSc2ccccc2)cc1	99% (active)	99% (active)	99% (active)	100% (active)	100% (active)	99.7% (active)	100% (active)	99% (active)	99.3% (active)	99% (active)	99% (active)	99.4% (active)	99% (active)	99% (active)	99.2% (active)	99% (active)	99% (active)	99.5% (active)
